Experimental findings from PubChem BioAssay (Tox21) are described below.

Each structure is given as a SMILES string. Unmarked numbers belong to inactive results. Active and inactive are the calls of the source. The call rests on the fitted dose curve; in most records, active means well fitted curve in the direction sought with a large enough effect in the repeat runs; inconclusive means weak or mixed curves; inactive means flat fitted curve, though single readings scatter.
On the % scale 0 is the no-effect control and ±100 the full control effect.

This assay is described as follows: qHTS assay to test for compound auto fluorescence at 460 nm (blue) in HEK293 cells (AID 720678). Particulars: blue autofluorescence 405/460 nm; series mostly up to 91.3 µM; fluorescence, % of triamterene: at the top concentration. The gist of the method:
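Cells were seeded and left to adhere for 4-5 hr at 37C. Compounds were then pin-transferred. After an overnight incubation at 37C under 5% CO2, intrinsic fluorescence at 405/460 nm was measured and referenced to triamterene.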
As for `CC(=O)C(C)=O`, the “fluorescence, % of triamterene” value is 0.0769%. For the compound `O=C1[C@@H]2[C@H]3CC[C@H](C3)[C@@H]2C(=O)N1CCCCN1CCN(c2ncccn2)CC1`, the “fluorescence, % of triamterene” value was 0.0112% [at 46 µM]. `CNS(=O)(=O)c1cc(C(=O)N2CCC(CCN3C4CCC3CC(n3c(C)nc5ccccc53)C4)(c3cccc(F)c3)CC2)c(Cl)cc1F` (configuration not stated): the “fluorescence, % of triamterene” value was -0.112%. Take `O=C(O)CCS`: the “fluorescence, % of triamterene” value was -0.0227% [at 95.7 µM]. Regarding `COc1ccc(CCN(C)CCCN2CCc3cc(OC)c(OC)cc3CC2=O)cc1OC`, the “fluorescence, % of triamterene” value is -0.0531% [at 46 µM]. Take `CCCCCC`: the “fluorescence, % of triamterene” value was 0.0217%. As for `O=C(O)CCC(=O)c1ccc(-c2ccccc2)cc1`, the fluorescence, % of triamterene was -0.239% [at 18.6 µM]. On the same count and under the same terms, next, `CC1CCCO1` (configuration not stated): 0.0803%. Same read-out and setting: with `CSCC[C@H](NC(=O)[C@H](Cc1c[nH]c2ccccc12)NC(=O)CCNC(=O)OC(C)(C)C)C(=O)N[C@@H](CC(=O)O)C(=O)N[C@@H](Cc1ccccc1)C(N)=O` the figure was -0.123% [at 46 µM]; with `COc1ccc(-c2cc(=S)ss2)cc1`, -0.592% [at 46 µM]; with `COc1ccc(-n2nc(C(F)F)cc2-c2ccc(S(C)=O)cc2)cc1` (configuration not stated), -0.0611%.

`O=C(Oc1ccccc1)c1ccc2ccccc2c1O`: the “fluorescence, % of triamterene” value is 0.27%. Same read-out and setting: next, `SCCc1cnccn1`: -0.107%; `CCC(C)(C)C(=O)O`: 0.0351%. Regarding `Cc1cc(CCC(=O)OCCOCCOCCOC(=O)CCc2cc(C)c(O)c(C(C)(C)C)c2)cc(C(C)(C)C)c1O`, the “fluorescence, % of triamterene” value was -0.105%. Take `CCCCCCCC/C=C\CCCCCCCC(=O)OCCO`: the “fluorescence, % of triamterene” value was 0.167% [at 95.7 µM]. Turning to `COc1ccc(N)c([N+](=O)[O-])c1`, the “fluorescence, % of triamterene” value was 0.139%. On to `COc1ccc2nc(S(=O)Cc3ncc(C)c(OC)c3C)[nH]c2c1` (configuration not stated), for which the Potency result was “inactive”. Turning to `O=C(O)c1ccc(O)cc1O`, the “fluorescence, % of triamterene” value is -0.0622%. Same read-out and setting: next, `c1ccc(CNc2ncnc3c2ncn3C2CCCCO2)cc1` (configuration not stated): 0.102%. Consider `C[C@@H]1[C@H](O)[C@@H](C)/C=C/C=C\C=C\C=C\C=C\C=C\C=C\[C@H](O[C@@H]2O[C@H](C)[C@@H](O)[C@H](N)[C@@H]2O)C[C@@H]2O[C@](O)(C[C@@H](O)C[C@@H](O)[C@H](O)CC[C@@H](O)C[C@@H](O)CC(=O)O[C@H]1C)C[C@H](O)[C@H]2C(=O)O` (stereo in doubt), for which the Potency entry is “inactive”. With `O=C(O)CCC(=O)OC[C@@H](NC(=O)C(Cl)Cl)[C@H](O)c1ccc([N+](=O)[O-])cc1`, the “fluorescence, % of triamterene” value is -0.169% [at 46 µM]. Still for that read-out and setting: next, `CC(=O)OCCC(C)CC(C)(C)C` (configuration not stated): 0.0804%; `O=C1NC(=O)c2cccc3cccc1c23`: -0.03%; `CCN(CC)c1ccc(C(=C2C=CC(=[N+](CC)CC)C=C2)c2ccc(S(=O)(=O)O)cc2S(=O)(=O)[O-])cc1`: 1.21%.

Take `CCCCC[C@H](O)/C=C/[C@H]1[C@H](O)CC(=O)[C@@H]1C/C=C\CCCC(=O)O`: the “fluorescence, % of triamterene” value is 0.111% [at 46 µM].

Consider `CC[C@@H](CO)NCCN[C@@H](CC)CO`, for which the fluorescence, % of triamterene is 0.0077% [at 18.6 µM]. Take `O=[N+]([O-])C1(Br)COCOC1`: the “fluorescence, % of triamterene” value is -0.0278%. For the compound `CCCCOC(=O)CCCCC(=O)OCCCC`, the “fluorescence, % of triamterene” value was -0.177%.

In the case of `N[C@@H](Cc1cc(I)c(O)c(I)c1)C(=O)O`, the “fluorescence, % of triamterene” value is 0.0907% [at 46 µM]. On the same count and under the same terms, with `O=C(O)c1cccc(C[C@@H]2COc3ccc(OCc4nc5cc(F)ccc5s4)cc3[C@@H]2O)c1` the figure was -0.076%; with `CN(C)CC/C=C1\c2ccccc2Sc2ccc(Cl)cc21`, -0.347% [at 46 µM]; with `CCOC(=O)C(C)O` (configuration not stated), -0.167% [at 95.7 µM]. Consider `Cc1c(C2(c3cc(Br)c(O)c(Br)c3C)OS(=O)(=O)c3ccccc32)cc(Br)c(O)c1Br`, for which the “fluorescence, % of triamterene” value is -0.67%. On the same count and under the same terms, next, `CCC(CO)(CO)CO`: -0.329% [at 95.7 µM]. On to `CCOC(=O)c1ccc(NC(=O)CN2CCCCC2)cc1`, for which the “fluorescence, % of triamterene” value is -0.15% [at 46 µM]. In the case of `CCN(Cc1cccc(S(=O)(=O)O)c1)c1ccc(C(=C2C=CC(=[N+](CC)Cc3cccc(S(=O)(=O)O)c3)C=C2)c2ccccc2S(=O)(=O)[O-])cc1`, the “fluorescence, % of triamterene” value was 0.457%.
